In ChEMBL document CHEMBL4513146, “CO-ADD screening of Karazin Kharkiv National University (Ukraine) compounds”:
Entries with a potency or affinity are not part of this list.

Key:
[1] = system: Staphylococcus aureus; settings: Concentration 32 ug.mL-1;; ASSAY_TEST Inhibition of Bacterial Growth; detection method Absorption (OD600); MEDIA CAMHB; plate type 384well; NBS; CORNING #3640; time 18 hr
[2] = system: Escherichia coli; settings: Concentration 32 ug.mL-1;; ASSAY_TEST Inhibition of Bacterial Growth; detection method Absorption (OD600); MEDIA CAMHB; plate type 384well; NBS; CORNING #3640; time 18 hr

Row | Structure (SMILES) | Inhibition [1] [%] | Inhibition [2] [%]
1 | COc1ccc(-c2cc3c4nn(CC(=O)Nc5c(C)cccc5C)c(=O)n4ccn3n2)cc1 | 3.68 | -1.14
2 | O=C1CCCN1c1ccc(Cn2nc3ccc(-c4ccccc4)nn3c2=O)cc1 | -3.3 | -6.97
3 | CCc1nnc2c(SCC(=O)Nc3ccc(C(C)=O)cc3)nc3ccccc3n12 | 4.71 | 4.62
4 | CCOC(=O)c1ccc(NC(=O)Cn2nc3ccc(C(=O)Nc4cccc(C)c4)cn3c2=O)cc1 | 1.34 | -4.77
5 | Cc1ccc(C)c(S(=O)(=O)Nc2ccc3nncn3n2)c1 | 15.24 | 1.21
6 | Cc1ccc(Oc2nccn3c(=O)n(CC(=O)N4CCN(c5ccccc5F)CC4)nc23)cc1 | 10.22 | -0.59
7 | CCOc1ccccc1NC(=O)Cn1nc2c(Sc3cccc(C)c3)nccn2c1=O | 3.15 | -1.9
8 | CCCCn1c(=O)c2sccc2n2c(CCC(=O)NC(C)C34CC5CC(CC(C5)C3)C4)nnc12 (stereo not given) | 9.01 | 0.33
9 | COc1ccccc1-n1ccn2c(SCC(=O)Nc3ccc(F)cc3F)nnc2c1=O | -4.28 | 0.2
10 | Cc1ccc(C)c(CN(c2ccc(F)c(F)c2)S(=O)(=O)c2cccn3cnnc23)c1 | 5.14 | 0.2
11 | CCc1ccc(N(Cc2cc(F)cc(F)c2)S(=O)(=O)c2cccn3c(C)nnc23)cc1 | -13.36 | -0.39
12 | Cc1ccc(Sc2nccn3c(=O)n(CC(=O)Nc4cccc(Cl)c4)nc23)c(C)c1 | 9.86 | -3.61
13 | Cc1ccc(-c2cc3c4nnc(SCC(=O)Nc5cccc(Cl)c5C)n4ccn3n2)cc1 | -6.47 | -2.31
14 | O=C(Cn1nc2n(CCc3ccccc3)c(=O)c3ccccc3n2c1=O)Nc1ccc2c(c1)OCO2 | -2.08 | -8.34
15 | Cc1ccc(Sc2nccn3c(=O)n(CC(=O)Nc4cccc(Br)c4)nc23)c(C)c1 | -7.2 | -13.08
16 | Cc1cc2nn(CC(=O)Nc3ccc4c(c3)OCCO4)c(=O)n2c(Nc2ccccc2C)n1 | 9.51 | -1.19
17 | O=C(Cn1nc2c(N3CCOCC3)nccn2c1=O)Nc1ccc(Cl)cc1F | 8.72 | 5.15
18 | CCOc1ccc(N(Cc2ccc(F)cc2)S(=O)(=O)c2ccc3nncn3c2)cc1 | -10.69 | -16.83
19 | Cc1ccc(NC(=O)Cn2nc3ccc(SC(C)(C)C)nn3c2=O)cc1Cl | 3.27 | -0.69
20 | CC(C)c1nnc2c(=O)n(CC(=O)Nc3cccc(F)c3)c3ccccc3n12 | 22.23 | 3.96
21 | CCOc1ccccc1NC(=O)Cn1nc2c(N3CCN(c4ccccc4C)CC3)nccn2c1=O | -2.13 | -13.69
22 | COc1ccccc1-n1ccn2c(SCC(=O)N3CCN(c4ccccc4F)CC3)nnc2c1=O | 13.15 | -2.51
23 | COC(=O)c1ccc(NC(=O)CSc2nnc3ccc(C(=O)Nc4cccc(F)c4)cn23)cc1 | 19.46 | -0.45
24 | O=c1c2sccc2n2c(=S)[nH]nc2n1CC1CCCO1 (stereo not given) | 3.07 | -0.32

Row | Structure (SMILES) | Inhibition [1] [%] | Inhibition [2] [%]
25 | COC(=O)c1ccc(NC(=O)CSc2nc3ccccc3n3c(C(C)C)nnc23)cc1 | 12.04 | -0.7
26 | CCc1ccccc1NC(=O)Cn1nc2cc(C)nc(Nc3ccc(F)c(C)c3)n2c1=O | -15.94 | -1.7
27 | COc1ccccc1N1CCN(C(=O)Cn2nc3ccc(-c4ccc(C)c(C)c4)nn3c2=O)CC1 | 13.88 | -0.61
28 | CCCc1nnc2c(=O)n(CC(=O)Nc3ccc(NC(C)=O)cc3)c3ccccc3n12 | 9.51 | -0.84
29 | O=c1c2sccc2n2c(=O)n(Cc3ccc(Cl)cc3)nc2n1Cc1cccs1 | -8.27 | -9.25
30 | COc1ccc(OC)c(NC(=O)Cn2nc3c4cc(-c5ccc(Cl)cc5)nn4ccn3c2=O)c1 | -2.94 | -2.51
31 | CCCCc1ccc(NC(=O)Cn2nc3ccc(C(=O)Nc4ccc(OC)cc4)cn3c2=O)cc1 | 3.96 | -4.6
32 | COc1ccc(-c2cc3c4nn(CC(=O)Nc5cc(C)ccc5C)c(=O)n4ccn3n2)cc1 | 3.16 | 2.02
33 | Cc1ccc(CN(c2ccc(C(C)C)cc2)S(=O)(=O)c2cccn3c(C)nnc23)cc1 | 3.26 | -8.61
34 | COc1cccc(CNC(=O)CSc2nnc3c(=O)n(-c4ccccc4)ccn23)c1OC | 2.64 | -7.08
35 | Cc1cc(C)c(C(=O)CSc2nnc3c(=O)n(-c4ccc(F)cc4)ccn23)cc1C | 6.25 | -5.27
36 | CCCn1c(=O)c2sccc2n2c(=O)n(CC(=O)c3ccc(OC)c(OC)c3)nc12 | 7.14 | -1.62
37 | O=C(Cn1nc2ccc(-c3ccc(Cl)cc3)nn2c1=O)Nc1ccccc1 | -4.65 | -11.42
38 | COc1cc(NC(=O)Cn2nc3ccc(SC(C)C)nn3c2=O)cc(OC)c1 | -7.38 | -2.23
39 | Cc1ccc(Cl)cc1NC(=O)CSc1nc2ccccc2n2c(C(C)C)nnc12 | 0.87 | -1.5
40 | O=C(Cn1nc2c(Oc3ccccc3)nccn2c1=O)Nc1ccccc1F | 6.14 | -2.38
41 | COc1ccc(-c2cc3c4nn(CC(=O)Nc5ccccc5OC)c(=O)n4ccn3n2)cc1 | 2.83 | -1.9
42 | O=S(=O)(Nc1ccc2c(c1)OCCO2)c1ccc2nncn2c1 | 11.97 | -4.23
43 | Cc1ccc(Oc2nccn3c(=O)n(CC(=O)NCc4ccccc4Cl)nc23)cc1 | 12.36 | -4.03
44 | Cc1ccc(-c2cc3c4nn(CC(=O)N5CCN(c6ccc(F)cc6)CC5)c(=O)n4ccn3n2)cc1C | 6.16 | 1.43
45 | COc1ccc(NC(=O)Cn2nc3cc(C)nc(Nc4ccc(F)c(C)c4)n3c2=O)cc1 | -1.45 | -6.2
46 | COc1cccc(Sc2nc3ccccc3n3c(=O)n(CC(=O)Nc4cccc(C#N)c4)nc23)c1 | 2.4 | -6.13
47 | COc1cc(OC)c(NC(=O)Cn2nc3ccc(SC4CCCCC4)nn3c2=O)cc1Cl | 7.67 | 5.95
48 | CCc1nnc2c(S(=O)(=O)N(Cc3cccc(OC)c3)c3ccccc3)cccn12 | 13.09 | -2.65

Row | Structure (SMILES) | Inhibition [1] [%] | Inhibition [2] [%]
49 | Cc1nnc2c(=O)n(CC(=O)Nc3ccccc3Cl)c3ccccc3n12 | 10.77 | -2.02
50 | CCc1ccc(N(Cc2ccccc2)S(=O)(=O)c2cccn3c(C)nnc23)cc1 | 11.03 | -3.19
51 | Cc1cc(C)c(NC(=O)Cn2nc3c(Sc4cccc(F)c4)nccn3c2=O)c(C)c1 | 9.93 | -1.39
52 | O=c1c2sccc2n2c(=O)n(Cc3cccc(F)c3)nc2n1Cc1cccs1 | -6.6 | -12.16
53 | CCC(Sc1nnc2c(=O)n(-c3cccc(OC)c3)ccn12)C(=O)Nc1cc(OC)cc(OC)c1 (stereo not given) | 13.02 | -6.26
54 | CC(C)(C)Sc1ccc2nn(CC(=O)N3CCN(c4ccc(F)cc4)CC3)c(=O)n2n1 | 4 | 5.62
55 | O=C(Cn1nc2ccc(C(=O)NCc3ccccc3)cn2c1=O)Nc1ccc2c(c1)OCO2 | 7.86 | -0.58
56 | Cc1ccc(NC(=O)Cn2nc3c(N4CCOCC4)nccn3c2=O)cc1Cl | 10.97 | 1.83
57 | O=c1c2sccc2n2c(=O)n(Cc3ccc(Br)cc3)nc2n1Cc1cccs1 | -10.81 | -9.69
58 | CCc1nnc2c(S(=O)(=O)N(Cc3cccc(F)c3)c3ccccc3)cccn12 | 7.57 | -5.76
59 | COC(=O)c1ccc(CN(c2cccc(C)c2)S(=O)(=O)c2cccn3c(C)nnc23)o1 | 5.77 | -6.24
60 | O=C(CSc1nc2ccccc2n2cnnc12)Nc1ccc2c(c1)OCO2 | 4.59 | -3.46
61 | O=C(CSc1nnc2c(=O)n(-c3ccccc3)ccn12)Nc1ccc(Cl)cc1 | 3.58 | -4.07
62 | Cc1ccc(N(Cc2cc(F)cc(F)c2)S(=O)(=O)c2cccn3c(C)nnc23)cc1 | 11.96 | -4.21
63 | Cc1ccc(Oc2nccn3c(=O)n(CC(=O)Nc4ccc(Cl)cc4F)nc23)cc1 | 5.22 | -5.2
64 | O=C(CSc1nnc2c(=O)n(-c3ccc(F)cc3)ccn12)N1CCN(c2ccc(F)cc2)CC1 | 9.4 | -2.88
65 | COc1ccc(CNC(=O)CCc2nnc3c4cc(-c5ccc(Cl)cc5)nn4ccn23)cc1OC | 3.74 | 1.66
66 | COc1cc(OC)c(NC(=O)Cn2nc3ccc(Sc4ccc(C)cc4)nn3c2=O)cc1Cl | -4.96 | -10.5
67 | Cc1nnc2c(S(=O)(=O)N(Cc3ccc(F)cc3)c3ccc(C(C)C)cc3)cccn12 | -0.08 | -8.42
68 | COc1ccc(NC(=O)Cn2nc3c4cc(-c5ccc(OC)cc5)nn4ccn3c2=O)cc1 | 8.44 | 2.94
69 | CCOc1ccc(-n2ccn3c(SC(CC)C(=O)Nc4cc(F)ccc4F)nnc3c2=O)cc1 (stereo not given) | 7.7 | -0.34
70 | O=C(Cn1nc2c3cc(-c4ccc(F)cc4)nn3ccn2c1=O)Nc1ccc2c(c1)OCCO2 | 10.64 | 1.96
